Among all 4,800 compounds or so, about 420 (8.8%) showed an effect of 50% or more. What follows is part of a selection rich in strong results, with near analogues and random picks from the rest.
These compounds were tested on Plasmodium falciparum (assay: Confirmatory screen in NF54 nanoGlo assay, in single point, at 2uM, 72h). Details: timepoint 72 hour.
Assay type: functional, Erythrocyte
`O=C(Cc1c[nH]c2ccccc12)Nc1ccc(Cl)c2ncccc12` was tested, and the “% Inhibition” value was 5%. `Cc1c(NC(=O)CC(C)(C)CC(=O)N2CCN(c3ccccc3F)CC2)c(=O)n(-c2ccccc2)n1C` was tested, and the “% Inhibition” value was 2%. In the case of `Cc1ccc(CN(C)C2CCCCC2)o1`, the “% Inhibition” value is reported as -18%. With `O=C(c1ccccc1)n1c(=O)n(C(=O)c2ccccc2)c2ccccc21` the “% Inhibition” value was 6%. `O=S(=O)(c1ccco1)N1CC[C@H](Oc2ccccc2)C1` was tested, and the “% Inhibition” value was 2%. `COc1ccc(NC(=O)CN2N=C(C(=O)Nc3ccccc3)CCC2=O)cc1` was tested, and the “% Inhibition” value was -15%. In the case of `Cc1nccn1-c1cc(CNC(=O)[C@H]2CCCN(S(=O)(=O)c3cccs3)C2)ccn1`, the “% Inhibition” value is reported as 2%. In the case of `CN(C(=O)Cn1cnc2nc(N3CCC(C(=O)NC4CC4)CC3)sc2c1=O)c1ccccc1`, the “% Inhibition” value is reported as -14%. `Cc1nn(-c2ncccn2)c2c1[C@@H](c1ccccc1)CC(=O)N2` was tested, and the “% Inhibition” value was -16%. `COc1cc(C(=O)NCCN2CCOCC2)cc2occc12` was tested, and the “% Inhibition” value was -4%. For `Fc1cccc(-n2nc(-c3ccccc3F)cc2-c2ccccc2F)c1`, the “% Inhibition” value was -6%. For `COc1ccc(CCNc2oc(-c3cccnc3)nc2C#N)cc1OC`, the “% Inhibition” value was 31%. `Cc1ccc(N2CCCC2)c(C(=O)N2CCN(Cc3c(C)nc4cc(C)ccn34)CC2)c1` was tested, and the “% Inhibition” value was 3%. In the case of `Cc1cccc(NC(=O)NCCn2nnc3cc(S(=O)(=O)N4CCCC4)ccc32)c1C`, the “% Inhibition” value is reported as -1%. With `Cn1cc(-c2nn(S(=O)(=O)c3ccccc3)c(-c3cnn(C)c3)c2Cl)cn1` the “% Inhibition” value was 2%. For `CCN(C(=O)Cn1cc(-c2ccccc2)c2ncn(CC)c(=O)c21)c1ccccc1`, the “% Inhibition” value was 75%. `Cc1cccc(C(=O)Nc2nc3cc4sc(NC(=O)c5cccc(C)c5)nc4cc3s2)c1` was tested, and the “% Inhibition” value was 7%. For `CC(NCCn1cccn1)C(=O)N1c2ccccc2CC1C` (stereo not drawn), the “% Inhibition” value was -10%. In the case of `O=C(Nc1ccc(Cl)c(Cl)c1)Nc1ccc(Cl)cc1NC(=O)Nc1ccc(Cl)c(Cl)c1`, the “% Inhibition” value is reported as 65%. With `Cc1cc(C(=O)NC(C2CC2)C2CC2)c(C)o1` the “% Inhibition” value was -2%. `Cc1ccc(S(=O)(=O)Nc2ccc(Br)cc2C(=O)Nc2ccc(Oc3ccc(Br)c4ccccc34)c(Cl)c2)cc1` was tested, and the “% Inhibition” value was 6%. For `CC(C)(C)OC(=O)N1CCC[C@H]1C(=O)n1ccnc1`, the “% Inhibition” value was -2%. For `CCOC1CC(NC2CC(c3ccc(F)cc3)C2)C12CCC2` (stereo not drawn), the “% Inhibition” value was 67%. With `CCCNC(=O)C[C@H](C)CC(=O)NCCc1ccc(OC)c(OC)c1` the “% Inhibition” value was 4%. For `COc1ccc(CCNC(=O)CCCC(=O)Nc2cccnc2)cc1OC`, the “% Inhibition” value was 3%. `CN(C)Cc1cn(C[C@H]2C[C@@H](NC(=O)Nc3ccc4c(c3)OCCO4)[C@H](O)[C@@H]2O)nn1` was tested, and the “% Inhibition” value was 0%. `Cc1cccc(CN2CCC[C@H](C(=O)c3ccc4c5c(cccc35)CC4)C2)n1` was tested, and the “% Inhibition” value was 63%. For `COc1cccc(-c2cc(C(=O)Nc3ccc(F)c(Cl)c3)c3c(C)nn(C)c3n2)c1`, the “% Inhibition” value was -4%. `COCc1cc2nn(CC(=O)Nc3ccc(F)cc3C)c(=O)n2c(-c2ccccc2)n1` was tested, and the “% Inhibition” value was -15%. In the case of `CCN1CCC(NC(=O)CCc2c[nH]c3ccccc23)CC1`, the “% Inhibition” value is reported as 4%. `Cn1cc(N)c(Oc2ccc3c(c2)OCO3)n1` was tested, and the “% Inhibition” value was 0%. For `C=CCCCNc1ccc(C(N)=O)c(F)c1`, the “% Inhibition” value was -1%. In the case of `Cc1ncc(CN(C)[C@@H](C)C(=O)Nc2ccc3c(c2)OC2(CCCCC2)O3)s1`, the “% Inhibition” value is reported as -4%. With `Cc1noc2nc(C3CC3)cc(C(=O)N3CCC[C@H](C)CC3)c12` the “% Inhibition” value was -11%. With `COc1ccc(CC(=O)NCc2nnc3n2CCC3)cc1` the “% Inhibition” value was 12%. `Cc1nn(C)c(Cl)c1CNCc1ccc(N2CCCCC2)nc1` was tested, and the “% Inhibition” value was -10%. `O=C(Nc1sc2c(c1C(=O)O)CCC2)c1ccsc1` was tested, and the “% Inhibition” value was -3%. `CNc1nc(NCc2ccccc2)nc2ccccc12` was tested, and the “% Inhibition” value was 78%. `O=S(=O)(c1ccc(F)cc1)n1ccc(-c2cccc(OCc3ccc(Cl)cc3Cl)c2)n1` was tested, and the “% Inhibition” value was -4%. `O=C(NC1CCN(Cc2ccccc2)CC1)c1cn[nH]c1-c1ccccc1` was tested, and the “% Inhibition” value was -3%. For `CCc1nc2cc(N3CCC(C(=O)Nc4ccc5c(c4)OCO5)CC3)cnc2nc1CC`, the “% Inhibition” value was 61%. In the case of `O=C(O)C1C2C=CC(O2)C1C(=O)NC1CCCc2ccccc21` (stereo not drawn), the “% Inhibition” value is reported as -4%. For `O=C(c1ccco1)N1CC(n2cnnc2[C@@H]2CCCO2)C1`, the “% Inhibition” value was -2%. With `O=C(NCc1cc(F)cc(F)c1)c1csc(C(=O)NC2CC2)n1` the “% Inhibition” value was -6%. For `COc1ccc(NC(=O)[C@@H]2COCC(=O)N2Cc2ccc(C)cc2)cc1`, the “% Inhibition” value was 1%. `Cc1ccc2c(c1)[C@@H](O)C[C@@H](C)N2C(=O)c1ccco1` was tested, and the “% Inhibition” value was -7%. In the case of `c1ccc2oc(-c3ccnc4nncn34)cc2c1`, the “% Inhibition” value is reported as -7%. In the case of `COCCCn1c(COc2ccc(OC)cc2)n[nH]c1=O`, the “% Inhibition” value is reported as 1%. `CCc1cccc(NC(=O)Cn2ccc3ccc(-c4nnc(C)o4)cc32)c1` was tested, and the “% Inhibition” value was 81%. With `CCN1CC(=O)N[C@H]2CN(C(=O)CCn3ccnc3C)CC[C@@H]2OCc2cccc(c2)Oc2cc(OC(C)C)cc(c2)C1=O` the “% Inhibition” value was 9%. `O=C(c1ccccc1F)N(Cc1nccn1Cc1ccccc1F)CC1CC1` was tested, and the “% Inhibition” value was 20%. For `CCc1cc(N2C[C@@H]3NC(=O)CN(C)Cc4ccc(OC)c(c4)Oc4cccc(c4)CO[C@H]3C2)nc(N(C)C)n1`, the “% Inhibition” value was 60%. For `O=C(Nc1ccc(C(F)(F)F)cc1)N1CCN(CC(O)C2CCCO2)CC1` (stereo not drawn), the “% Inhibition” value was 4%. In the case of `CCN1c2cc(C(=O)NCc3ccncc3)ccc2C(=O)N2CCCC[C@H]21`, the “% Inhibition” value is reported as -2%. For `Cc1cc(OC[C@@H](O)CNC(C)(C)CC(C)(C)C)cc(C)c1Cl`, the “% Inhibition” value was 67%. `Cc1cc(-c2ccccc2)nc2sc(-c3ccccc3)c([O-])[n+]12` was tested, and the “% Inhibition” value was -2%. With `Cc1nc2ccccc2n1C(=O)c1sc2ccccc2c1Cl` the “% Inhibition” value was -1%. `COc1ccccc1C1c2[nH]c3ccccc3c2C[C@H]2C(=O)N(CC(O)c3ccccc3)CC(=O)N12` (stereo partly drawn) was tested, and the “% Inhibition” value was 33%. In the case of `Cc1ccc([C@@H]2CC(=O)Nc3nc(N4CCN(CCO)CC4)nc(O)c32)cc1`, the “% Inhibition” value is reported as 2%. With `COc1ccc(-c2nccn3cc(C(=O)N4CCN(c5cccc(OC)c5)CC4)nc23)cc1` the “% Inhibition” value was -6%. `COc1ccccc1N(Cc1ccccc1)C1=NC(=[N+](Cc2ccccc2)c2ccccc2OC)c2ccccc21` was tested, and the “% Inhibition” value was 74%. In the case of `COc1ccc(Cl)cc1CNC[C@H](C)O`, the “% Inhibition” value is reported as -6%. For `Cc1ccc(CN2C(=O)[C@@H]3CCCN3c3ccc(C(F)(F)F)cc32)cc1`, the “% Inhibition” value was -17%. In the case of `Oc1ccc2cc(CN3CCC[C@H](CN4CCCC4)C3)ccc2c1`, the “% Inhibition” value is reported as 17%. With `O=C1c2ccccc2C(c2ccc(NC(=O)c3cccc4ccccc34)cc2)(c2ccc(NC(=O)c3cccc4ccccc34)cc2)c2ccccc21` the “% Inhibition” value was 83%. With `c1ccc(C(c2ccccc2)N2CCN(c3nn4cnnc4c4ccccc34)CC2)cc1` the “% Inhibition” value was 65%. `CCCN(Cc1c(C)nn(-c2ccccc2)c1N1CCN(CC)CC1)S(=O)(=O)c1ccc(C)cc1` was tested, and the “% Inhibition” value was -5%. `Nc1ccc2c(c1)Oc1cc(N)ccc1OCCOCCOCCO2` was tested, and the “% Inhibition” value was -10%. For `O=C(Nc1ccccc1)c1ccc2c(c1)C(=O)N(CCc1ccccc1)C2=O`, the “% Inhibition” value was -9%. `CCNC(=O)c1csc(COc2ccc3c(c2)[C@H](c2ccc(C)cc2)N(C(=O)CC(C)C)CC3)n1` was tested, and the “% Inhibition” value was 36%. For `COC(=O)c1ccc(C)c(NC(=O)c2ocnc2C2CC2)c1`, the “% Inhibition” value was 2%. `Cc1ccccc1Nc1c(-c2c[nH]c3ccccc23)nc2ncccn12` was tested, and the “% Inhibition” value was 1%. For `Cc1nc2ccccc2cc1OCc1ccc(F)cc1`, the “% Inhibition” value was 3%. With `O=C(Nc1cnc(-n2ccnc2)nc1)C(c1ccccc1)c1ccccc1` the “% Inhibition” value was 36%. With `COc1ccc(-c2cc(C(=O)Nc3ncc[nH]3)n[nH]2)cc1OC` the “% Inhibition” value was 29%. With `Cc1cccc(CC(=O)N[C@@H](C)CCC(=O)O)c1` the “% Inhibition” value was 4%. `Cc1nc2c(-c3ccco3)nc(=O)n(CC(=O)Nc3cccc4ccccc34)c2s1` was tested, and the “% Inhibition” value was -8%. With `O=C1NC(=O)C2(CCN(C(=O)C3CC4CCC3C4)CC2)N1` (stereo not drawn) the “% Inhibition” value was -7%. `COc1ccc(CC(=O)NCCn2c(C(F)(F)F)nc3ccccc32)cc1` was tested, and the “% Inhibition” value was 42%. In the case of `CN1CCN(C(=O)C[C@@H]2CCN3C[C@@H]2/C=C\COc2ccccc2CN(C(=O)CC(C)(C)C)CC3=O)CC1`, the “% Inhibition” value is reported as 5%. `O=S1(=O)CCN(C2CCN(Cc3c(F)cccc3F)CC2)CC1` was tested, and the “% Inhibition” value was 4%. For `CCOc1cc2c(cc1OC)[C@@H](N)CC2=O`, the “% Inhibition” value was 1%. For `CCC1=NN2C(=NC(C(=O)O)=C[C@H]2c2ccc(O)cc2)N1`, the “% Inhibition” value was -7%. In the case of `CC[C@H]1Cn2c(C(=O)NCc3ccc(C)o3)cc3cccc(c32)O1`, the “% Inhibition” value is reported as -11%. In the case of `O=c1[nH]nc(-c2ccc3ccccc3c2)c2conc12`, the “% Inhibition” value is reported as 18%. For `CC(C)NC(=O)[C@H](C)N(C)Cc1nccn1CC(F)(F)F`, the “% Inhibition” value was -1%. With `O=c1nc2n(nc1-c1ccccc1)C1(CCC1)Nc1ccccc1-2` the “% Inhibition” value was 74%. `O=C(c1cc(-c2ccncc2)on1)N1CCOC2(CCCCCC2)C1` was tested, and the “% Inhibition” value was -6%. `O=C(Nn1cnc2ccccc2c1=O)c1cnccn1` was tested, and the “% Inhibition” value was 2%. `Cc1cc(-c2cc(O)cc(CC[C@H]3CCCCN3)c2)ccn1` was tested, and the “% Inhibition” value was 79%. In the case of `COc1ccnc(N2CCc3nn(C(C)C)c(=O)cc3C2)n1`, the “% Inhibition” value is reported as -4%. With `CCc1nnc(COC(=O)c2csc(NC)n2)o1` the “% Inhibition” value was 6%. For `Oc1ccc2ncccc2c1[C@@H](Nc1ccccn1)c1cccc(Br)c1`, the “% Inhibition” value was 67%. For `C#CCCCCC(=O)Nc1ncccc1Cl`, the “% Inhibition” value was -2%. With `O=C1C[C@@H](C(=O)N2CCC3(CCCCC3)C2)CCN1` the “% Inhibition” value was -3%. With `Cn1cc(C(C(=O)O[C@@H]2C[C@@H]3CC[C@@]2(C)C3(C)C)c2cn(C)c3ccccc23)c2ccccc21` the “% Inhibition” value was 0%. With `O=C(Nc1nn(Cc2ccccc2)cc1Cl)c1cc(-c2ccc(OC(F)F)cc2)[nH]n1` the “% Inhibition” value was 4%. For `COc1c(O)ccc2c(=O)c3c(O)cc(O)c(OC)c3n(C)c12`, the “% Inhibition” value was -3%.

Reference: ChEMBL document CHEMBL4888484, “Replenishing the malaria drug discovery pipeline: Screening and hit evaluation of the MMV Hit Generation Library 1 (HGL1) against asexual blood stage Plasmodium falciparum ,using a nano luciferase reporter read-out” (2022)
